Reference: ChEMBL document CHEMBL4888484, “Replenishing the malaria drug discovery pipeline: Screening and hit evaluation of the MMV Hit Generation Library 1 (HGL1) against asexual blood stage Plasmodium falciparum ,using a nano luciferase reporter read-out” (2022)
Out of some 4,800 compounds screened, about 410 (8.5%) showed an effect of 50% or more. The entries come from a sample that favours strong results as a whole.

What follows are molecules tested on Plasmodium falciparum (assay: Confirmatory screen in NF54 pLDH assay, in single point, at 2uM, 72h). Conditions: timepoint 72 hour.
Format: functional, Erythrocyte

Structure (SMILES) | % Inhibition
CN(Cc1ccccc1)C(=O)C[C@H]1CCN(C(=O)NC2CCCC2)C1 | 2%
O=C(CCCc1ccccc1)Nc1cc(C2CC2)nn1-c1nc(-c2ccccc2)cc(=O)[nH]1 | 36%
CCN1CCN(c2cccc(NC(=O)c3ccc4[nH]c5ccccc5c(=O)c4c3)c2)CC1 | 100%
c1ccc2cc(-c3ccc4ccccc4n3)ccc2c1 | 16%
CCc1ccc2ncc(C(=O)c3ccc(Cl)cc3)c(O)c2c1 | 1%
O=C(c1coc(-c2ccccc2)n1)N1CCc2cc(Br)ccc21 | 1%
CC(=O)N1CC[C@H](CC(=O)N(C)Cc2ccccc2)C1 | 0%
O=C(CN1C(=O)N[C@H](c2ccc(F)cc2)C1=O)Nc1ccc2c(c1)OCCO2 | 5%
CC1=NN(c2ncc(C(F)(F)F)cc2Cl)C(=O)c2ccccc2O1 | 6%
CC(C)NC(=O)C(=O)Nc1nccs1 | -19%
Cc1nn(Cc2ccccc2)c(=O)n1-c1ccc(OCc2ccccc2)cc1 | -14%
COc1ccc(NC(=O)CCC(=O)N2CCc3ccccc3C2)cc1 | 6%
CCC(C(=O)Nc1ccc2c(c1)CN(CCc1ccc(OC)c(OC)c1)C(=O)C(C)O2)c1ccccc1 (configuration not stated) | 100%
CCc1ncsc1C(=O)OCC1(C#N)CCOCC1 | -2%
CCOC(=O)CCn1cc(F)c(=O)[nH]c1=O | 66%
O=C(c1cccc2cc[nH]c12)N(CC1CC1)C1CC1 | 12%
O=S(=O)(c1ccco1)N1CC[C@H](Oc2ccccc2)C1 | 10%
COc1cccc(-c2cc3c(N4CCN(c5ccccn5)CC4)nccn3n2)c1 | 4%
CN(CC(=O)Nc1ccccc1C(F)(F)F)C1CNC1 | 8%
Cc1ccc(S(=O)(=O)N(CC(=O)NC2CCN(C)CC2)c2cccc(Cl)c2)cc1 | 2%
O=c1[nH]c(=O)n(Cc2nc(-c3ccco3)no2)cc1Cl | 3%
COc1ccc2cc3n(c2c1)C[C@](C(=O)NC1CCCCCC1)(c1ccccc1)N(Cc1ccc(OC(C)C)cc1)C3=O | -23%
Cc1noc(C)c1CNc1cc(S(=O)(=O)N2CCCCC2)ccc1Oc1ccccc1 | 14%
CCCN(CC(=O)O)S(=O)(=O)c1cccc(C)c1Br | -23%
O=C(Nc1cccnc1)c1ccc(-c2ccc(Cl)c(Cl)c2)o1 | 89%
Cc1ccc(N(C)CC(=O)N2CCC2)c(Br)c1 | -7%
O=C(Nc1ccc(N2CCn3c(nc4cc(Cl)ccc43)C2)cc1)NC1CCCCC1 | -13%
